# Assay results as given in the supplement of paper PMC13380429.
# Counter-ions that a name gives are not always drawn. Unmarked numbers belong to inactive results.
# Test system: Vero E6 infected with SARS-CoV-2
# Test: inhibition of SARS-CoV-2 cytopathic effect; higher = more antiviral protection, active = above 15
# Conditions: 48 h
SMILES,inhibition of SARS-CoV-2 cytopathic effect (1 nM),inhibition of SARS-CoV-2 cytopathic effect (8.33 nM),inhibition of SARS-CoV-2 cytopathic effect (100 nM),inhibition of SARS-CoV-2 cytopathic effect (833.33 nM),inhibition of SARS-CoV-2 cytopathic effect (10000 nM)
CC(CCc1ccc(O)cc1)NCC(O)c1ccc(O)cc1 (stereo not given) [ractopamine],-2.7%,-0.49%,-1.47%,-0.11%,1.53%
CCN(CC)CCOc1ccc2c(c1)C(=O)c1cc(OCCN(CC)CC)ccc1-2 [tilorone],-0.99%,0.89%,1.34%,0.62%,24.9% (active)
COc1ccc(-c2cc3nccn3c(Nc3ncccc3C(N)=O)n2)cc1OC,-3.34%,-0.9%,-4.75%,-2.69%,-6.9%
C[C@]12C[C@H](O)[C@H]3[C@@H](CCC4=CC(=O)CC[C@@]43C)[C@@H]1CC[C@@H]2C(=O)CO [corticosterone],-1.19%,-0.88%,0.56%,-0.38%,0.43%
Cc1cncc(CN2CCC(=C3c4ccc(Cl)cc4CCc4cccnc43)CC2)c1 [rupatadine],-0.79%,-0.26%,2.27%,2.5%,-9.2%
COCC(=O)Nc1c(I)c(C(=O)NCC(O)CO)c(I)c(C(=O)N(C)CC(O)CO)c1I (stereo not given) [iopromide],-2.42%,-1.91%,-0.01%,-0.15%,0.66%
CC(=O)NC1CCSC1=O (stereo not given) [citiolone],3.06%,-0.41%,-6.39%,-4.01%,2.58%
O=C1CC[C@@H](C(=O)N2CSC[C@H]2C(=O)O)N1 [pidotimod],-1.03%,0.49%,-1.22%,2.73%,-0.3%
CC1CC(OC(=O)C(O)c2ccccc2)CC(C)(C)N1C (stereo not given) [eucatropine],0.81%,3.45%,1.74%,0.69%,0%
COC(=O)c1ccc(O)cc1 [methylparaben],-0.45%,0.03%,2.76%,1.99%,2.64%
Cc1ccc(NC(=O)C2(c3ccc4c(c3)OC(F)(F)O4)CC2)nc1-c1cccc(C(=O)O)c1 [lumacaftor],2.48%,0.38%,-1.4%,-0.17%,1.24%
CC[C@@H](c1cccc(O)c1)[C@@H](C)CN(C)C [Tapentadol (hydrochloride)],2%,1.05%,1.07%,3.03%,-0.29%
CN1CCN(c2cc3c(cc2F)c(=O)c(C(=O)O)cn3-c2ccc(F)cc2)CC1 [difloxacin],-1.68%,2.12%,0.47%,0.94%,1.41%
NCc1cc(O)no1 [muscimol],-0.61%,0.05%,2.35%,0.14%,0.49%
Nc1cccc(CNC(=O)c2ccc(Oc3ccc(OCc4cccc(F)c4)cc3)nc2)c1,-2.39%,-0.37%,0.75%,0.65%,-2.15%
COc1cc(F)c(C(C)C)cc1-c1ccc(C(F)(F)F)cc1CN1C(=O)O[C@H](c2cc(C(F)(F)F)cc(C(F)(F)F)c2)[C@@H]1C [anacetrapib],0.72%,0.48%,-1.02%,-2.52%,2.39%
CN1C(=O)CC(C)(c2ccccc2)C1=O (stereo not given) [methsuximide],-1.1%,0%,1.03%,0.88%,-0.14%
CCOc1ccccc1-n1c(C(C)N2CCN(C(=O)COc3ccc(Cl)cc3)CC2)nc2ccccc2c1=O (stereo not given) [erastin],-2.42%,-0.63%,-0.86%,-2.74%,7.21%
Oc1ccc2ccccc2c1Cc1c(O)ccc2ccccc12,2.61%,-1.04%,2.9%,-1.96%,5.77%
Nc1nc(NCCc2ccc(O)cc2)nc2nc(-c3ccco3)nn12,0.11%,-0.03%,-0.54%,-1.25%,-5.15%

SMILES,inhibition of SARS-CoV-2 cytopathic effect (1 nM),inhibition of SARS-CoV-2 cytopathic effect (8.33 nM),inhibition of SARS-CoV-2 cytopathic effect (100 nM),inhibition of SARS-CoV-2 cytopathic effect (833.33 nM),inhibition of SARS-CoV-2 cytopathic effect (10000 nM)
CCOC(=O)Nc1ccc2c(c1)N(C(=O)CN(C)C)c1ccccc1CC2 [tiracizine],3.29%,-0.87%,-0.27%,1.89%,0.68%
N#Cc1ccc(C(c2ccc(C#N)cc2)n2cncn2)cc1 [letrozole],-1.89%,4.26%,0.11%,-2.14%,-1.61%
Cn1nc(-c2ccc(C(F)(F)F)cc2)nc2c(=O)n(C)c(=O)nc1-2 [walrycin-B],-1.05%,-0.74%,1.15%,12.5%,-12.8%
C[N+](C)(C)CCCCCNCC12CC3CC(CC(C3)C1)C2,-4.72%,-5.14%,-6.53%,-6.39%,-4.67%
NC(=O)c1ccc([N+](=O)[O-])cc1Cl [aklomide],-0.14%,0.27%,2%,1.45%,0.79%
NCC(=O)N[C@@H](CCC(N)=O)C(=O)O,0.35%,-1.25%,-2.03%,2.57%,-2.42%
CCN(CC)CCNC(=O)c1ccccc1I,1.9%,1.7%,2.44%,-2.04%,2.51%
CC1OC2(CS1)CN1CCC2CC1 (stereo not given) [cevimeline],-0.26%,-0.65%,-1.15%,-0.01%,-1.57%
CCN1CCC(n2cc(CNc3cc(Cl)c4ncc(C#N)c(Nc5ccc(F)c(Cl)c5)c4c3)nn2)CC1 [cot-inhibitor-2],0.26%,-1.48%,0.28%,-0.75%,14%
Cc1cc(O)c(C(=O)N[C@@H](C(=O)N[C@@H]2C(=O)N3C(C(=O)O)=C(CSc4nnnn4C)CS[C@H]23)c2ccc(O)cc2)cn1 [cefpiramide],-0.65%,-0.72%,0.85%,2.35%,3.6%
CCCN(CCC)[C@H]1CCc2ccc(O)cc2C1 [7-hydroxy-DPAT],0.73%,2.39%,0.54%,-0.29%,0.48%
CCn1cc(C(=O)O)c(=O)c2ccc(-c3ccncc3)cc21 [rosoxacin],-1.03%,-0.12%,-1.66%,-2.14%,3.73%
C[C@@H]1CN(c2c(F)c(F)c3c(=O)c(C(=O)O)cn(C4CC4)c3c2F)C[C@H](C)N1 [orbifloxacin],-6.82%,-2.82%,-5.64%,-4.29%,-4.52%
CN(C)CCc1c[nH]c2ccc(Cn3cncn3)cc12 [rizatriptan],-0.4%,0.07%,-1.66%,-0.7%,-1.6%
COCc1c(-c2ccc(NC(=O)Nc3cc(C(F)(F)F)ccc3F)c(F)c2)c2c(N)ncnn2c1CN1CCOCC1,-1.56%,-1.94%,-2.74%,-0.39%,-0.16%
COC(=O)C1=C(C)NC(C)=C(C(=O)OCCCN2CCC(c3ccccc3)(c3ccccc3)CC2)[C@@H]1c1cccc([N+](=O)[O-])c1 [dexniguldipine],1.4%,0.16%,2.09%,-3.36%,-4.64%
CCCCCCCCCC(=O)O[C@H]1CC[C@H]2[C@@H]3CCC4=CC(=O)CC[C@@H]4[C@H]3CC[C@]12C [Nandrolone decanoate],0.16%,0.18%,-0.72%,0.02%,-4.93%
COc1ccc(C2(O)CCC(N3CC[C@@H](NC(=O)CNC(=O)c4cccc(C(F)(F)F)c4)C3)CC2)cn1 (stereo not given in full),-0.385%,0.89%,-1.07%,-1.1%,-0.44%
Cc1cc(C(C)(C)C)c(O)c(C)c1CC1=NCCN1 [oxymetazoline],0.98%,1.83%,1.85%,1.64%,0.31%
C=CCSCC1Nc2cc(Cl)c(S(N)(=O)=O)cc2S(=O)(=O)N1 (stereo not given) [althiazide],0.54%,0.99%,-0.07%,-0.46%,0.04%
